Results as given in publication PMC5540273 (PLoS ONE, 2017).

Experiments:
Conditions in all cases: concentration: 1 μM, replicates: in singlicate; n = 1
RIPK5 = system: RIPK5
ROCK1 = system: ROCK1
ROCK2 = system: ROCK2
ROS1 = system: ROS1
[1] = system: RPS6KA4(Kin.Dom.1-N-terminal)
[2] = system: RPS6KA4(Kin.Dom.2-C-terminal)
[3] = system: RPS6KA5(Kin.Dom.1-N-terminal)
[4] = system: RPS6KA5(Kin.Dom.2-C-terminal)
[5] = system: T1, RSK1(Kin.Dom.1-N-terminal)
T1 construct: gene RPS6KA1

[6] = system: T2, RSK1(Kin.Dom.2-C-terminal)
T2 construct: gene RPS6KA1

[7] = system: T3, RSK2(Kin.Dom.1-N-terminal)
T3 construct: gene RPS6KA3

[8] = system: T4, RSK2(Kin.Dom.2-C-terminal)
T4 construct: gene RPS6KA3

[9] = system: T5, RSK3(Kin.Dom.1-N-terminal)
T5 construct: gene RPS6KA2

[10] = system: T6, RSK3(Kin.Dom.2-C-terminal)
T6 construct: gene RPS6KA2

[11] = system: T7, RSK4(Kin.Dom.1-N-terminal)
T7 construct: gene RPS6KA6

[12] = system: T8, RSK4(Kin.Dom.2-C-terminal)
T8 construct: gene RPS6KA6

S6K1 = system: S6K1
SBK1 = system: SBK1
SGK2 = system: SGK2
SGK3 = system: SGK3
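Also: KINOMEscan kinase panel screen.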

Compound | %Inh (RIPK5) [%] | %Inh (ROCK1) [%] | %Inh (ROCK2) [%] | %Inh (ROS1) [%] | %Inh [1] [%] | %Inh [2] [%] | %Inh [3] [%] | %Inh [4] [%] | %Inh [5] [%] | %Inh [6] [%] | %Inh [7] [%] | %Inh [8] [%] | %Inh [9] [%] | %Inh [10] [%] | %Inh [11] [%] | %Inh [12] [%] | %Inh (S6K1) [%] | %Inh (SBK1) [%] | %Inh (SGK2) [%] | %Inh (SGK3) [%]
CN1c2ccc(NCc3ccc(F)cc3)cc2-c2c(cnn2C)S1(=O)=O | 0 | 0 | 0 | 0 | 0 | 0 | 0 | 0 | 0 | 20 | 23 | 31 | 10 | 22 | 0 | 98.7 | 10 | 0 | 18 | 4
O=c1cc(N2CCOCC2)nc2n(Cc3cccc4ccccc34)ccn12 [GSK2333389] | 0 | 0 | 19 | 0 | 12 | 0 | 0 | 0 | 0 | 0 | 0 | 0 | 2 | 0 | 0 | 8 | 0 | 14 | 0 | 0
Cn1ccc2ncnc(Oc3ccc(NC(=O)Nc4ccncc4)c(Cl)c3)c21 | 0 | 0 | 0 | 0 | 0 | 0 | 13 | 0 | 0 | 0 | 0 | 0 | 0 | 0 | 0 | 0 | 0 | 0 | 2 | 0
COc1cc2c(cc1OC[C@@H](O)CO)ncc1c3ccc(C#N)cc3[nH]c21 | 7 | 91.1 | 96.9 | 0 | 0 | 9 | 0 | 26 | 33 | 17 | 80 | 0 | 11 | 11 | 88 | 18 | 40 | 71 | 0 | 38
Nc1nc(-c2ccc3c(N)n[nH]c3c2)cc(N2CCCC2)n1 [GSK2227430] | 0 | 2 | 0 | 0 | 0 | 0 | 10 | 0 | 9 | 0 | 0 | 0 | 20 | 17 | 0 | 0 | 0 | 8 | 0 | 8
NS(=O)(=O)c1cccc(-c2ccc3nccc(-c4cccc(S(N)(=O)=O)c4)c3c2)c1 [GW867253] | 11 | 37 | 37 | 0 | 0 | 0 | 4 | 7 | 0 | 23 | 31 | 56 | 0 | 11 | 12 | 30 | 16 | 0 | 0 | 0
Cc1c(Cn2c(C)nn3c(=O)cc(N4CCOC(C)C4)nc23)cccc1C(F)(F)F (stereo not drawn) [GSK2344444] | 0 | 0 | 10 | 14 | 21 | 0 | 0 | 0 | 0 | 6 | 10 | 0 | 3 | 0 | 1 | 17 | 9 | 33 | 0 | 0
Cc1cn2c(=O)cc(N3CCOCC3)nc2n1Cc1cccc(Cl)c1Cl [GSK2334006] | 0 | 33 | 30 | 15 | 27 | 0 | 24 | 6 | 0 | 5 | 12 | 25 | 16 | 0 | 15 | 13 | 3 | 0 | 0 | 0
CCc1nc(-c2cccc(C)c2)c(-c2ccnc(NCc3ccccc3)c2)s1 | 14 | 0 | 0 | 0 | 0 | 1 | 1 | 4 | 0 | 57 | 0 | 0 | 0 | 2 | 0 | 53 | 4 | 0 | 4 | 0
Fc1ccc(-c2nn3c(OCC(F)(F)F)cccc3c2-c2ccncc2)cc1 [GW514784] | 0 | 36 | 34 | 13 | 10 | 0 | 12 | 13 | 6 | 29 | 0 | 0 | 3 | 8 | 0 | 89 | 0 | 2 | 9 | 0
Fc1ccc(-c2ncn(CCCN3CCOCC3)c2-c2ccccn2)cc1 [SB-211742] | 0 | 0 | 0 | 0 | 26 | 0 | 0 | 5 | 0 | 16 | 0 | 49 | 0 | 35 | 0 | 0 | 0 | 0 | 0 | 0
CN1c2ccc(CNc3ccc(F)cc3)cc2-c2c(cnn2C)S1(=O)=O | 4 | 0 | 0 | 4 | 0 | 0 | 0 | 0 | 0 | 14 | 23 | 41 | 3 | 8 | 5 | 0 | 0 | 0 | 100 | 0
Cc1cccc(Cn2ccn3c(=O)cc(N4CCOCC4)nc23)c1 [GSK2297542] | 1 | 17 | 27 | 30 | 13 | 0 | 16 | 0 | 27 | 25 | 11 | 33 | 19 | 44 | 0 | 42 | 6 | 26 | 1 | 0
Cc1c2ccc(N(C)c3ccnc(Nc4cccc(S(N)(=O)=O)c4)n3)cc2nn1Cc1ccccc1.Cl.Cl [GW787226] | 28 | 48 | 0 | 62 | 18 | 0 | 0 | 0 | 0 | 19 | 18 | 0 | 0 | 0 | 6 | 0 | 65 | 0 | 0 | 0
Nc1nccc(-c2c(-c3ccc(F)cc3)ncn2C2CCN(CC(F)(F)F)CC2)n1 [SB-236560] | 13 | 38 | 49 | 14 | 0 | 0 | 0 | 0 | 0 | 27 | 14 | 35 | 13 | 35 | 0 | 56 | 0 | 0 | 0 | 3
COc1cc2c(cc1OCCN1CCN(C)CC1)ncc1c3ccc(C#N)cc3[nH]c21 | 33 | 98.1 | 99.4 | 0 | 0 | 0 | 0 | 71 | 0 | 26 | 61 | 42 | 33 | 47 | 67 | 44 | 53 | 72 | 43 | 19
COc1ccc(S(=O)(=O)NC2CCN(c3cc(C)nc(Nc4cccc(C#N)c4)n3)CC2)cc1.O=C(O)C(F)(F)F [GSK1653539] | 0 | 0 | 0 | 16 | 0 | 0 | 2 | 23 | 8 | 0 | 0 | 0 | 1 | 0 | 0 | 21 | 0 | 0 | 0 | 4
Cc1nnc(-c2ccc3occ(-c4ccc(C(C)O)cc4)c3c2)o1 (stereo not drawn) | 0 | 5 | 0 | 0 | 9 | 25 | 20 | 0 | 9 | 1 | 3 | 0 | 0 | 3 | 19 | 7 | 0 | 0 | 0 | 0
c1ccc(-c2n[nH]cc2-c2ccnc3ccccc23)nc1 [GW271431] | 0 | 0 | 0 | 28 | 11 | 0 | 9 | 4 | 21 | 12 | 0 | 0 | 0 | 0 | 0 | 48 | 1 | 9 | 6 | 10
CC(=O)Nc1ccc(COc2ccc(Nc3ccnc4cc(-c5ccccn5)ccc34)cc2)cc1.Cl [GW440148] | 0 | 14 | 7 | 0 | 0 | 0 | 1 | 20 | 7 | 33 | 0 | 6 | 3 | 11 | 0 | 26 | 0 | 0 | 0 | 8
O=c1cc(N2CCOCC2)nc2n(Cc3cccc(C(F)(F)F)c3)ccn12 [GSK2297543] | 0 | 0 | 17 | 32 | 13 | 0 | 4 | 6 | 0 | 15 | 16 | 6 | 0 | 6 | 0 | 13 | 0 | 37 | 0 | 5
